Data reported in ChEMBL document CHEMBL3988442, “University of Dundee, Small-Polar-MMV Screening Library” (2021).
The whole screen tested about 69,000 compounds, of which about 950 (1.4%) showed an effect of 50% or more. The full list was thinned out, with strong results kept by preference.

test system: Mycobacterium tuberculosis; assay: Cornell M. t heat shock assay; format: functional, organism-based; design: dose or concentration left out as unconfirmed; further: in the data most compounds retested in dose-response had high values

For CCN1C[C@H]2C[C@H](C(=O)NCc3cccnc3)[C@@H](C1)O2, which “Percent Effect” value is on record?
Its value is -4.927%.

CN1Cc2ccccc2N(CC(O)C(F)(F)F)CCC1=O (stereo not given) was tested. Which “Percent Effect” value did it give?
Its value is 42.32%.

Which “Percent Effect” value does the source give for Cc1cnn(CC2CCCN2Cc2nc(N)c3ccccc3n2)c1 (stereo not given) here?
The value was 64.38%.

CCO[C@@H]1CC[C@H]2[C@H]1OCCN2Cc1ccoc1.O=C(O)C(F)(F)F was tested. Which “Percent Effect” value did it give?
Its value is 1.857%.

For Cc1oncc1C(=O)N1C[C@H](OCc2ccccn2)[C@H]2OCCC[C@H]21.O=C(O)C(F)(F)F, which “Percent Effect” value is on record?
The value was -20.31%.

How did the “Percent Effect” value turn out when COc1ccccc1N1CCC(CNCc2cccc(OC)c2OC)C1 (stereo not given) was run?
The value was 81.84%.

Which “Percent Effect” value does the source give for CC(C)NC(=O)N1CCC2(CCC(=O)N2CCN2CCCC2)CC1.O=C(O)C(F)(F)F here?
Its value is -7.519%.

O=C(O)C(F)(F)F.O=C(O)C(F)(F)F.c1cncc(O[C@@H]2CC[C@H]3[C@H]2OCCN3C2CCCC2)c1 was tested. Which “Percent Effect” value did it give?
The value was -35.82%.

How did the “Percent Effect” value turn out when CN(C)[C@@H]1CCN(C(=O)Cc2ccc(F)cc2)[C@H]1Cc1cnn(C)c1.O=C(O)C(F)(F)F was run?
The value was 10.95%.

For CN(C)CCN1CC[C@@H]2O[C@@H](COCC(=O)N3CCCC3)CC[C@@H]21.O=C(O)C(F)(F)F.O=C(O)C(F)(F)F, which “Percent Effect” value is on record?
The value was -33.31%.

Which “Percent Effect” value does the source give for O=C(O)C(F)(F)F.O=C1CC[C@H]2[C@H](CCN2C(=O)C2CCCO2)N1Cc1cccnc1 (stereo not given in full) here?
The value was 1.298%.

How did the “Percent Effect” value turn out when CN1CCc2nc(C3CCN(C(=O)CCC4CCCC4)CC3)ncc2C1 was run?
Its value is 104.5%.

How did the “Percent Effect” value turn out when Cc1cc(C)n(CC2CCCN2C(=O)c2nccc3ccccc23)n1 (stereo not given) was run?
The value was 3.715%.

Which “Percent Effect” value does the source give for Cc1ccc(C(=O)Nc2ccc(N3CCC(O)CC3)c(C#N)c2)s1 here?
Its value is 25.13%.

For Cc1ncc2c(n1)CCCC2NC(=O)c1cnn(Cc2ccccc2)c1 (stereo not given), which “Percent Effect” value is on record?
Its value is -15.56%.

Which “Percent Effect” value does the source give for Cc1ccc(CN(C(=O)NCCNC(=O)c2cccnc2)C(C)C)o1 here?
The value was -12.97%.

For O=C(CO)N1CCC(F)(F)C2(CCN(c3ccccc3)C2)C1.O=C(O)C(F)(F)F (stereo not given), which “Percent Effect” value is on record?
Its value is 34.47%.

How did the “Percent Effect” value turn out when Cc1nn(C)cc1CN1CCCCCC1c1ccccc1Cl (stereo not given) was run?
The value was -8.916%.

How did the “Percent Effect” value turn out when CCCC(O)CN1CCC(=O)N(C)Cc2cc(F)ccc21 (stereo not given) was run?
The value was 66.32%.

COc1ccc(CN2C[C@H]3CN(c4ccsc4)C(=O)[C@H]3C2)cc1.O=C(O)C(F)(F)F was tested. Which “Percent Effect” value did it give?
The value was 16.76%.

How did the “Percent Effect” value turn out when CS(=O)(=O)NCC1CCCCN1Cc1ccccc1C#N (stereo not given) was run?
The value was -5.634%.

For CC(C)c1ccc(CN2C(=O)C3(CCNCC3)Nc3ccccc32)cc1, which “Percent Effect” value is on record?
Its value is 76.57%.

Which “Percent Effect” value does the source give for COCCN(C)C1COC2(CCN(Cc3ccccn3)CC2)C1.O=C(O)C(F)(F)F.O=C(O)C(F)(F)F (stereo not given) here?
Its value is -27.77%.

For Cc1ccc(C(=O)N2CCC3(CC2)CC(N2CCOCC2)C3)cc1.O=C(O)C(F)(F)F, which “Percent Effect” value is on record?
The value was 4.537%.

For Cc1ccc(N2Cc3cnn(C)c3C(COCC3CC3)C2)nn1.O=C(O)C(F)(F)F.O=C(O)C(F)(F)F (stereo not given), which “Percent Effect” value is on record?
Its value is 49.24%.

O=C(NCCc1c[nH]c2ccccc12)C1CCC(Cn2cnnn2)CC1 (stereo not given) was tested. Which “Percent Effect” value did it give?
Its value is 2.28%.

Which “Percent Effect” value does the source give for O=C(O)C(F)(F)F.O=C(O)C(F)(F)F.O=C(O)CN1CCC(F)(F)C2(CCN(c3ccccc3)C2)C1 (stereo not given) here?
Its value is 100.8%.

Which “Percent Effect” value does the source give for Cc1nccc(-c2cccc(-c3ccn(CC4CCNC4)n3)c2)n1 (stereo not given) here?
The value was -11.22%.

Cl.c1ccc(CCNc2cccc(C3CCCNC3)n2)cc1 (stereo not given) was tested. Which “Percent Effect” value did it give?
Its value is -24.38%.

Cn1cc(-c2nc(CN3CCN(CCO)CC3)cs2)cn1 was tested. Which “Percent Effect” value did it give?
The value was 7.212%.

How did the “Percent Effect” value turn out when Cc1cc(NC(=O)C(C)C)n(-c2nc(C)c(C)c(=O)[nH]2)n1 was run?
Its value is 104.4%.

How did the “Percent Effect” value turn out when Clc1ccc(C2(CNC3=NCCN3)CC2)cc1.I was run?
The value was -24.96%.

Which “Percent Effect” value does the source give for O=C(O)C(F)(F)F.O=C([C@@H]1C[C@@H]2CCN(CCc3ccccc3)C[C@H]2O1)N1CCCC1 here?
The value was 7.524%.

For Fc1ccccc1CN(CCCn1ccnc1)CC1CCOC1.O=C(O)CC(O)(CC(=O)O)C(=O)O (stereo not given), which “Percent Effect” value is on record?
Its value is -23.62%.

For Cc1nc(CN2CCC3(CCCN(Cc4ccoc4)C3)C2=O)cs1.O=C(O)C(F)(F)F.O=C(O)C(F)(F)F (stereo not given), which “Percent Effect” value is on record?
The value was -16.93%.

With Cc1ccc(CN2CCn3cc(CN4CCN(C)CC4)nc3C2)cc1.O=C(O)C(F)(F)F.O=C(O)C(F)(F)F.O=C(O)C(F)(F)F as the molecule, how does the “Percent Effect” value read?
The value was -4.711%.

For COCC(C)(CCO)NC(=O)Nc1cccc(Br)c1C (stereo not given), which “Percent Effect” value is on record?
Its value is 16.48%.

Cc1nc(-n2nc(C3CC3)cc2NC(=O)C(C)C)[nH]c(=O)c1C was tested. Which “Percent Effect” value did it give?
Its value is 96.45%.

With Cc1ccc2nnc(C(=O)NCC3CCCC3)nc2c1 as the molecule, how does the “Percent Effect” value read?
Its value is 103.3%.

For O=C1CCCC2=C1C(c1ccccc1F)Nc1nonc1N2 (stereo not given), which “Percent Effect” value is on record?
The value was -20.35%.

O=C(NCC1CCOCC1)[C@H]1C[C@@H]2CCN(Cc3ccccc3)C[C@H]2O1.O=C(O)C(F)(F)F was tested. Which “Percent Effect” value did it give?
Its value is -21.55%.

With CC(=O)N1CCC12CCN(Cc1ccco1)CC2.O=C(O)C(F)(F)F as the molecule, how does the “Percent Effect” value read?
Its value is -13.47%.

For O=C(O)C(F)(F)F.O=C([C@H]1C[C@@H]2CCN(C3CCOCC3)C[C@H]2O1)N1CCCC1, which “Percent Effect” value is on record?
The value was -29.11%.

With COCc1nn(C(C)C)c2c1CCN(Cc1ccoc1)C2.O=C(O)C(F)(F)F as the molecule, how does the “Percent Effect” value read?
Its value is -50.08%.

CC(C)c1nc(CNC2CCCN(c3cccnn3)C2)no1 (stereo not given) was tested. Which “Percent Effect” value did it give?
Its value is -11.29%.

CNC(=O)CN1CCOCC12CCN(C(=O)c1ccccc1)CC2.O=C(O)C(F)(F)F was tested. Which “Percent Effect” value did it give?
Its value is -17.78%.

How did the “Percent Effect” value turn out when CC(C)CN1Cc2nc(N3CCCC3)ncc2C1=O was run?
The value was -13.83%.

For O=C(O)C(F)(F)F.O=C(O)C(F)(F)F.c1cncc(OC[C@@H]2CC[C@H]3[C@H](CCN3Cc3cccs3)O2)c1, which “Percent Effect” value is on record?
Its value is -169%.

For CC(C)c1cc(C(=O)N2C[C@H]3CC[C@@H]2CN(Cc2cscn2)C3)no1, which “Percent Effect” value is on record?
Its value is 37.62%.

Cl.NCc1ccc(Oc2ccc(F)c(F)c2)cc1C(F)(F)F was tested. Which “Percent Effect” value did it give?
Its value is 1.199%.

Cc1cc(CN2C[C@H](OCC3CCOCC3)[C@H]3COC[C@H]32)oc1C.O=C(O)C(F)(F)F was tested. Which “Percent Effect” value did it give?
Its value is 5.146%.

How did the “Percent Effect” value turn out when OCc1ccc(CN(CCCn2ccnc2)Cc2cccnc2)o1 was run?
The value was 13%.

Cc1cc2c(cc1CNC(Cc1cccs1)c1nccs1)OCO2.Cl (stereo not given) was tested. Which “Percent Effect” value did it give?
Its value is 5.172%.

Which “Percent Effect” value does the source give for Cc1csc(C2(NCc3csc(C4CC4)n3)CCCC2)n1 here?
The value was 41.22%.

How did the “Percent Effect” value turn out when CCN(CC)Cc1ccc(C(=O)N2CCN(CC(C)O)CC2)cc1 (stereo not given) was run?
The value was 9.654%.
